Measurements reported in PubChem BioAssay AID1159580 (chemical genetic matrix, 2015).
Among all 5,500 compounds or so, about 2,000 (36%) were called active. Not shown: some 18% with an inconclusive outcome. No stated cut-off is given here; in the data, active means normalized growth mostly below about 0.91 (no sharp cut-off); inconclusive means no clear call, values can overlap the other calls; inactive means mostly above about 0.92. The list shows a part of the results.

Experiment: chemical genetic growth profiling, strain panel (AID 1159580);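 further: tested at 20 µM; growth read once vehicle control cultures reached saturation at 30 °C; 1 = growth at the plate median or of vehicle wells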
Conditions: growth OD

Measured: normalized growth

CCn1cc(C(=O)O)c(=O)c2cnc(N3CCCC3)nc21
active: S. cerevisiae deletion strains, locus YLR262C, strain YPT6 (second series), stronger effect = lower value 0.789
inactive: S. cerevisiae deletion strains, locus YKL009W, strain mrt4, stronger effect = lower value 0.987 | S. cerevisiae deletion strains, locus YKL068W, stronger effect = lower value 1 | S. cerevisiae deletion strains, locus YKL085W, strain MDH1 (second series), stronger effect = lower value 0.998 | S. cerevisiae deletion strains, locus YKL085W, strain MDH1, stronger effect = lower value 0.998 | S. cerevisiae deletion strains, locus YKL160W, strain elf1, stronger effect = lower value 0.975 | S. cerevisiae deletion strains, locus YKL190W, strain CNB1, stronger effect = lower value 1 | S. cerevisiae deletion strains, locus YKR001C, strain vps1, stronger effect = lower value 0.943 | S. cerevisiae deletion strains, locus YKR026C, strain gcn3, stronger effect = lower value 1.02 | S. cerevisiae deletion strains, locus YKR091W, strain srl3, stronger effect = lower value 1 | S. cerevisiae deletion strains, locus YLL001W, strain dnm1, stronger effect = lower value 1.02 | S. cerevisiae deletion strains, locus YLL026W, stronger effect = lower value 1 | S. cerevisiae deletion strains, locus YLL041C, strain sdh2, stronger effect = lower value 0.993 | S. cerevisiae deletion strains, locus YLR027C, strain aat2, stronger effect = lower value 0.996 | S. cerevisiae deletion strains, locus YLR039C, strain RIC1, stronger effect = lower value 0.935 | S. cerevisiae deletion strains, locus YLR058C, strain SHM2, stronger effect = lower value 1.01 | S. cerevisiae deletion strains, locus YLR102C, strain apc9, stronger effect = lower value 1 | S. cerevisiae deletion strains, locus YLR113W, strain HOG1, stronger effect = lower value 0.986 | S. cerevisiae deletion strains, locus YLR221C, strain rsa3, stronger effect = lower value 0.994 | S. cerevisiae deletion strains, locus YLR258W, strain gsy2, stronger effect = lower value 1.02 | S. cerevisiae deletion strains, locus YLR262C, strain YPT6, stronger effect = lower value 0.904 | S. cerevisiae deletion strains, locus YLR268W, strain sec22, stronger effect = lower value 0.972 | S. cerevisiae deletion strains, locus YLR320W, strain mms22, stronger effect = lower value 1.03 | S. cerevisiae deletion strains, locus YLR330W, strain CHS5, stronger effect = lower value 1.01 | S. cerevisiae deletion strains, locus YLR342W, strain FKS1 (second series), stronger effect = lower value 1.04 | S. cerevisiae deletion strains, locus YLR342W, strain FKS1, stronger effect = lower value 1 | S. cerevisiae deletion strains, locus YLR357W, strain rsc2, stronger effect = lower value 1.01 | S. cerevisiae deletion strains, locus YLR370C, strain arc18, stronger effect = lower value 0.981 | S. cerevisiae deletion strains, locus YLR371W, strain rom2, stronger effect = lower value 0.998 | S. cerevisiae deletion strains, locus YLR384C, strain iki3, stronger effect = lower value 1.01 | S. cerevisiae deletion strains, locus YLR418C, strain cdc73, stronger effect = lower value 1.09 | S. cerevisiae deletion strains, locus YML016C, strain PPZ1, stronger effect = lower value 0.999 | S. cerevisiae deletion strains, locus YML032C, strain rad52, stronger effect = lower value 0.999 | S. cerevisiae deletion strains, locus YML120C, strain ndi1, stronger effect = lower value 0.981 | S. cerevisiae deletion strains, locus YML124C, strain tub3, stronger effect = lower value 0.993 | S. cerevisiae deletion strains, locus YMR058W, strain fet3, stronger effect = lower value 1 | S. cerevisiae deletion strains, locus YMR078C, strain ctf18, stronger effect = lower value 1 | S. cerevisiae deletion strains, locus YMR125W, strain sto1, stronger effect = lower value 1.01 | S. cerevisiae deletion strains, locus YMR129W, stronger effect = lower value 1 | S. cerevisiae deletion strains, locus YMR205C, strain PFK2, stronger effect = lower value 1.06 | S. cerevisiae deletion strains, locus YMR223W, strain ubp8, stronger effect = lower value 0.98 | S. cerevisiae deletion strains, locus YMR231W, strain pep5, stronger effect = lower value 1 | S. cerevisiae deletion strains, locus YMR263W, strain SAP30, stronger effect = lower value 1.01 | S. cerevisiae deletion strains, locus YMR307W, strain GAS1, stronger effect = lower value 1.06 | S. cerevisiae deletion strains, locus YNL067W, strain RPL9B, stronger effect = lower value 0.998 | S. cerevisiae deletion strains, locus YNL071W, strain lat1, stronger effect = lower value 1 | S. cerevisiae deletion strains, locus YNL128W, strain TEP1, stronger effect = lower value 1.05 | S. cerevisiae deletion strains, locus YNL153C, strain GIM3, stronger effect = lower value 0.996 | S. cerevisiae deletion strains, locus YNL183C, strain NPR1, stronger effect = lower value 0.924 | S. cerevisiae deletion strains, locus YNL209W, strain ssb2, stronger effect = lower value 0.993 | S. cerevisiae deletion strains, locus YNL233W, strain BNI4, stronger effect = lower value 1.02 | S. cerevisiae deletion strains, locus YNL248C, strain rpa49, stronger effect = lower value 0.956 | S. cerevisiae deletion strains, locus YNL250W, strain rad50, stronger effect = lower value 0.996 | S. cerevisiae deletion strains, locus YNL271C, strain bni1, stronger effect = lower value 1.02 | S. cerevisiae deletion strains, locus YNL298W, strain CLA4, stronger effect = lower value 1 | S. cerevisiae deletion strains, locus YNL307C, strain MCK1, stronger effect = lower value 1.03 | S. cerevisiae deletion strains, locus YNL322C, strain KRE1 (second series), stronger effect = lower value 1 | S. cerevisiae deletion strains, locus YNL322C, strain KRE1, stronger effect = lower value 0.999 | S. cerevisiae deletion strains, locus YNR049C, strain mso1, stronger effect = lower value 0.984 | S. cerevisiae deletion strains, locus YNR052C, strain pop2, stronger effect = lower value 0.961 | S. cerevisiae deletion strains, locus YOL006C, strain TOP1, stronger effect = lower value 1.06 | S. cerevisiae deletion strains, locus YOL012C, strain htz1 1.62 | S. cerevisiae deletion strains, locus YOL147C, strain pex11, stronger effect = lower value 0.998 | S. cerevisiae deletion strains, locus YOR001W, strain rrp6, stronger effect = lower value 0.958 | S. cerevisiae deletion strains, locus YOR061W, strain CKA2, stronger effect = lower value 1 | S. cerevisiae deletion strains, locus YOR069W, strain VPS5, stronger effect = lower value 1 | S. cerevisiae deletion strains, locus YOR070C, strain gyp1, stronger effect = lower value 1.01 | S. cerevisiae deletion strains, locus YOR080W, strain dia2, stronger effect = lower value 1.01 | S. cerevisiae deletion strains, locus YOR083W, strain WHI5, stronger effect = lower value 0.968 | S. cerevisiae deletion strains, locus YOR106W, strain vam3, stronger effect = lower value 0.936 | S. cerevisiae deletion strains, locus YOR136W, strain idh2, stronger effect = lower value 0.999 | S. cerevisiae deletion strains, locus YOR144C, strain elg1, stronger effect = lower value 0.988 | S. cerevisiae deletion strains, locus YOR184W, strain ser1, stronger effect = lower value 0.978 | S. cerevisiae deletion strains, locus YOR231W, strain MKK1, stronger effect = lower value 0.983 | S. cerevisiae deletion strains, locus YOR265W, strain rbl2, stronger effect = lower value 1.01 | S. cerevisiae deletion strains, locus YOR270C, strain vph1, stronger effect = lower value 1.02 | S. cerevisiae deletion strains, locus YOR290C, strain snf2, stronger effect = lower value 0.994 | S. cerevisiae deletion strains, locus YOR316C, strain cot1, stronger effect = lower value 1 | S. cerevisiae deletion strains, locus YPL051W, strain arl3, stronger effect = lower value 0.981 | S. cerevisiae deletion strains, locus YPL055C, strain LGE1, stronger effect = lower value 1.02 | S. cerevisiae deletion strains, locus YPL078C, strain atp4, stronger effect = lower value 0.974 | S. cerevisiae deletion strains, locus YPL106C, strain sse1, stronger effect = lower value 1.03 | S. cerevisiae deletion strains, locus YPL240C, strain hsp82, stronger effect = lower value 0.986 | S. cerevisiae deletion strains, locus YPL241C, strain CIN2, stronger effect = lower value 1.01 | S. cerevisiae deletion strains, locus YPL256C, strain CLN2, stronger effect = lower value 0.98 | S. cerevisiae deletion strains, locus YPR119W, strain clb2, stronger effect = lower value 0.996 | S. cerevisiae deletion strains, locus YPR141C, strain kar3, stronger effect = lower value 1 | S. cerevisiae deletion strains, locus YPR163C, strain tif3, stronger effect = lower value 1.02 | S. cerevisiae deletion strains, locus YPR167C, strain met16, stronger effect = lower value 0.986 | S. cerevisiae deletion strains, strain wtn01, stronger effect = lower value 0.987 | S. cerevisiae strains, strain wild type, stronger effect = lower value 1.01
